This is one part of a sample in which hits are shown more often than they occur.
CD40 NFkB inh – CD40 pathway inhibition in BL2 cells; BL2 NF-kB luciferase reporter, CD40L-induced, 4 h; inhibition, % at 10 µM; 0.94% of 83,000 active; AID 1053188;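 active = mean inhibition of at least 50% with a set share of replicates also reaching that level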
Of the large screens only hits and unclear results are named; the others gave an inactive call; ! = a repeat was not active; [ ] = dose if it differs, or a comment.

C[C@@H]1CCCCO[C@@H](CN(C)Cc2ccc(Cl)c(Cl)c2)[C@H](C)CN([C@@H](C)CO)C(=O)c2cc(NS(=O)(=O)c3cccs3)ccc2O1	none
O=C(CNC(=O)C1CCCCC1)OCC(=O)c1ccc(F)cc1	none
C/C=C/c1ccc([C@H]2[C@@H](CO)N(C(=O)NC(C)C)[C@H]2CNC(C)=O)cc1	none
C[C@@H]1CN([C@@H](C)CO)C(=O)c2c(c3ccccc3n2C)-c2ccccc2CO[C@H]1CN(C)S(=O)(=O)c1cn(C)cn1	none
CC(=O)N(C)c1ccc(NC(=S)Nc2ccc(C(C)C)cc2)cc1	none
CN1CCN(C(=O)C[C@@H]2CC[C@@H]3[C@H](COC[C@@H](O)CN3CC3CCCCC3)O2)CC1	none
C[C@@H]1CCCCO[C@@H](CN(C)CC2CCCCC2)[C@@H](C)CN([C@H](C)CO)C(=O)c2cc(NC(=O)Nc3ccc(C(F)(F)F)cc3)ccc2O1	none
CCS(=O)(=O)N1Cc2ccccc2CC1C(=O)Nc1nc2ccccc2[nH]1 (centres undefined)	none
Nc1nc(N)c2cc(Sc3cccc(C(F)(F)F)c3)ccc2n1	none
CC1Cc2ccccc2N1c1ncnc(N)c1[N+](=O)[O-] (centres undefined)	CD40 NFkB inh 54
O=C(Cc1ccccn1)N1CC(=O)N2[C@@H](CO)[C@H](c3ccc(C#CC4CCCC4)cc3)[C@@H]2C1	none
O=C(c1ccc2c(c1)OCO2)N1C[C@@H]2N[C@H](C1)C2c1ccc(/C=C/c2ccccc2)cc1 (some centres undefined)	none
O=C(NCC1CC1)[C@H]1[C@H](CO)[C@H]2Cn3c(ccc(-c4ccccc4F)c3=O)[C@@H]1N2Cc1cncnc1	none
O=C(C1CCOCC1)N1CC(=O)N2[C@@H](CO)[C@@H](c3ccc(C#CC4CCCCC4)cc3)[C@@H]2C1	none
COc1cccc(NC(=O)C[C@H]2CC[C@H]3[C@@H](COc4ccc(NC(=O)C5CCC5)cc4C(=O)N3C)O2)c1	none
Cc1ccc(NC(=O)CNC(=O)c2cccc(C)c2)nc1	CD40 NFkB inh 57.5
C[C@H]1CN([C@@H](C)CO)C(=O)c2ccccc2-c2ccccc2CO[C@@H]1CN(C)C(=O)NC1CCCCC1	none
CN1[C@@H]2CN(S(C)(=O)=O)C[C@H]1C2c1ccc(-c2ccc(F)cc2)cc1 (some centres undefined)	none
CC(C)(C)[S@](=O)N1Cc2cc(C(=O)NCCc3ccncc3)nc(-c3cccc(-c4ccncc4)c3)c2[C@@H]1CCO	none
C[C@@H]1CCCCO[C@@H](CN(C)Cc2ccc(Cl)c(Cl)c2)[C@H](C)CN([C@H](C)CO)C(=O)c2cc(NS(=O)(=O)c3cccs3)ccc2O1	CD40 NFkB inh 58[25 µM]
CN1C(=O)c2cc(NC(=O)C3CC3)ccc2OC[C@@H]2O[C@H](CC(=O)NCCc3ccncc3)CC[C@H]21	none
COc1ccc(C#Cc2ccc([C@@H]3[C@H]4CN(C(=O)Nc5cccc(F)c5)CCCCN4[C@H]3CO)cc2)cc1	none
COc1ccc(C2CC2/C(C)=N/OC(=O)c2cccs2)cc1 (centres undefined)	none
CO[C@H]1CN(C)C(=O)c2ccc(NC(=O)C3CCC3)cc2OC[C@@H](C)N(Cc2ccc(F)cc2)C[C@H]1C	none
CC(C)NC(=O)N1[C@H](CO)[C@H](c2ccc(C#CC3CCCCC3)cc2)[C@@H]1C#N	none
C[C@@H]1CCCCO[C@H](CN(C)CC2CCCCC2)[C@H](C)CN([C@@H](C)CO)C(=O)c2cc(NC(=O)Nc3ccc(C(F)(F)F)cc3)ccc2O1	CD40 NFkB inh 55.0[25 µM]
COc1cc2c(cc1OC)CN(C(=O)c1ccc(-c3ccccc3)cc1)CC2	none
CN(C)C(=O)[C@@H]1[C@@H](CO)[C@@H]2Cn3c(ccc(-c4cncnc4)c3=O)[C@H]1N2C(=O)NC1CCCC1	none
O=C(Nc1ccccc1N1CCCCC1)c1ccc(-c2ccc(Cl)cc2)o1	none
CC(C)C#Cc1ccc([C@H]2[C@@H](CO)N(C(=O)c3ccccn3)[C@H]2C#N)cc1	CD40 NFkB inh 60[25 µM]
C=CC[n+]1c(/C=C2\C=Cc3cc(C)ccc3N2CC)ccc2ccccc21	CD40 NFkB inh 65
CC(C)C#Cc1ccc([C@H]2[C@H](C#N)N(C(=O)c3ccccn3)[C@H]2CO)cc1	none
CCC(=O)N1C[C@@H](O)COC[C@@H]2O[C@H](CC(=O)NCc3ccc(Oc4ccccc4)cc3)CC[C@H]21	none
CCCC(=O)Nc1cc(-c2nn(C)c(=O)c3ccccc23)ccc1N1CCCCC1	none
CO[C@H](CN(C)Cc1cc(F)ccc1F)[C@@H](C)CN([C@H](C)CO)S(=O)(=O)c1ccc(C)cc1	none
C[C@H]1CN(C)C(=O)c2cccc(NS(C)(=O)=O)c2O[C@@H]1CN(C)C	none
C[C@H]1CN([C@@H](C)CO)C(=O)c2ccccc2-c2ccccc2CO[C@H]1CN(C)Cc1ccc(F)cc1	none
CCn1nccc1C(=O)Nc1nc2ccccc2n1CCN1CCCCC1	none
N#C[C@@H]1[C@H](c2ccc(C#CC3CCCC3)cc2)[C@@H](CO)N1C(=O)Nc1ccc(F)cc1	CD40 NFkB inh 48
CN1CCN(C(=O)C[C@H]2C[C@@H]3c4cc(NC(=O)C5CCC5)ccc4O[C@@H]3[C@@H](CO)O2)CC1	none
COc1ccccc1CNC(=O)C[C@H]1C[C@@H]2c3cc(NS(=O)(=O)c4ccc(F)cc4)ccc3O[C@@H]2[C@H](CO)O1	none
C[C@H]1CN(C)C(=O)Cc2cc(NS(C)(=O)=O)ccc2O[C@@H]1CN(C)S(C)(=O)=O	none
CCC(=O)N1[C@H](CO)[C@H]2c3ccccc3N(S(=O)(=O)c3ccc(F)cc3)C[C@H]21	none
CC(=O)N(C)c1ccc(C=C2C=Cc3ccccc32)cc1	CD40 NFkB inh 71.6
Cc1ccc(-c2cc(-c3ccccc3)c(C#N)c(N)n2)o1	CD40 NFkB inh 46.1
O=C(/C=C/c1ccccc1)COC(=O)c1ccccc1	none
O=C(C[C@H]1CC[C@H]2[C@@H](COC[C@@H](O)CN2C(=O)c2ccccc2F)O1)NCc1ccc(Cl)c(Cl)c1	none
Cc1ccc(NC(=O)CNC(=O)c2ccc(Oc3ccccc3)cc2)nc1	none
O=C(c1ccncc1)N1C[C@@H]2N[C@H](C1)C2c1ccc(/C=C/c2ccccc2)cc1 (some centres undefined)	none
CC(C)NC(=O)N1[C@H](C#N)[C@@H](c2ccc(C#CC3CCCCC3)cc2)[C@@H]1CO	none
Cc1nnc(NC(=O)c2ccc(-c3ccc(Cl)cc3)o2)s1	none
Cc1ccc(C=C2C=C(c3ccccc3)OC2=O)cc1	none
O=C1c2ccccc2-c2nc3ccccc3cc21	none
CC(=O)N(C)c1ccc(NS(=O)(=O)Cc2ccccc2)cc1	none
COc1cccc(NC(=O)N(C)C[C@@H]2OCc3ccccc3-c3c(n(C)c4ccccc34)C(=O)N([C@@H](C)CO)C[C@@H]2C)c1	none
O=C(c1ccccn1)N1C[C@@H]2[C@H](c3ccccc31)[C@@H](CO)N2C(=O)C1CCCCC1	none
COc1ccc(NC(=O)Nc2ccc3c(c2)[C@@H]2C[C@@H](CC(=O)NC4CCCC4)O[C@@H](CO)[C@@H]2O3)cc1	none
O=C(c1cnccn1)N1CC(=O)N2[C@H](CO)[C@H](c3ccc(C#CC4CCCC4)cc3)[C@H]2C1	none
Cc1noc(C)c1NC(=O)N(C)C[C@@H]1OCCCC[C@@H](C)Oc2ccc(NC(=O)Nc3ccc(C(F)(F)F)cc3)cc2C(=O)N([C@H](C)CO)C[C@H]1C	CD40 NFkB inh 60.1[25 µM]
CC(C)NC(=O)Nc1ccc2c(c1)CC(=O)N(C)C[C@H](C)[C@H](CN(C)S(C)(=O)=O)O2	none
C[C@@H]1CN([C@@H](C)CO)C(=O)Cc2cc(NC(=O)CCCN(C)C)ccc2O[C@H]1CN(C)C	none
O=C(Nc1ccc2c(c1)OCO2)N[C@@H]1CC[C@@H](CCNC(=O)C2CC2)O[C@H]1CO	none
COc1ccc(NC(=O)N(C)C[C@@H]2OCCCC[C@@H](C)Oc3ccc(NC(=O)Nc4ccccc4)cc3C(=O)N([C@H](C)CO)C[C@H]2C)cc1	none
Cc1ccccc1S(=O)(=O)N1[C@@H]2CNC[C@H]1C2c1ccc(/C=C/c2ccccc2)cc1 (some centres undefined)	CD40 NFkB inh 51!
CN(C)S(=O)(=O)c1ccc(NC=O)cc1	CD40 NFkB inh 27
C[C@@H]1CN([C@H](C)CO)C(=O)Cc2cc(NC(=O)Nc3ccc(C(F)(F)F)cc3)ccc2O[C@@H]1CN(C)CC1CCCCC1	none
CCCCNC(=O)C1(C)CCN1C(=O)c1cc(-c2cccs2)oc1C (centres undefined)	CD40 NFkB inh 105.1

Source: PubChem (Broad Institute)
